Results filed as inconclusive are left out. Activity calls are given as the source filed them. How the source made its calls: active means hit-call score of the fitted dose curve at least 0.9, where 1 is the maximum; inconclusive means response in the unintended direction; inactive means score below 0.9.
Key:
[1] = biological target: human Serotonin, 5-Hydroxytryptamine Receptor 5A (5HT5A), HTR5A (gene 3361) (UniProt P47898); assay: NVS_GPCR_h5HT5A: NovaScreen (NVS) G Protein-Coupled Receptor Assay for human Serotonin, 5-Hydroxytryptamine Receptor 5A (5HT5A) (AID 2283251)
human Serotonin, 5-Hydroxytryptamine Receptor 5A (5HT5A), HTR5A (gene 3361), sequence (P47898 whole entry, looked up): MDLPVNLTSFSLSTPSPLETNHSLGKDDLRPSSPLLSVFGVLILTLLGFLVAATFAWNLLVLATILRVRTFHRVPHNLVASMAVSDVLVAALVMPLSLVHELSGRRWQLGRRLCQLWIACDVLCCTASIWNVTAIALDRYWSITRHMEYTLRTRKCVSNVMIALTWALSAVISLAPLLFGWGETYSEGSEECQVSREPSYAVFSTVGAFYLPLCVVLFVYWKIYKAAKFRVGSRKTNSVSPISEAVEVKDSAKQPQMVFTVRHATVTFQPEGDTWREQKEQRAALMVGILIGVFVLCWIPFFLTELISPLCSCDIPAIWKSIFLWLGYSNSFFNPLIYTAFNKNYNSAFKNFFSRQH
How it was run: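 Membranes from HEK293 cells, radioligand binding read by filtration and scintillation after 1 h. Single-concentration duplicate testing at 25 uM, then concentration-response for actives; positive-direction fitting relative to DMSO.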

[2] = biological target: guinea pig Opioid, Kappa 1 Receptor (OpiateK), OPRK1 (gene 100135587) (UniProt P41144); assay: NVS_GPCR_gOpiateK: NovaScreen (NVS) G Protein-Coupled Receptor Assay for guinea pig Opioid, Kappa 1 Receptor (OpiateK) (AID 2283252);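 further: radioligand displacement from kappa opioid receptor in guinea pig cerebellar membranes; active means reduced radioligand binding relative to DMSO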
guinea pig Opioid, Kappa 1 Receptor (OpiateK), OPRK1 (gene 100135587), sequence (P41144 whole entry, looked up): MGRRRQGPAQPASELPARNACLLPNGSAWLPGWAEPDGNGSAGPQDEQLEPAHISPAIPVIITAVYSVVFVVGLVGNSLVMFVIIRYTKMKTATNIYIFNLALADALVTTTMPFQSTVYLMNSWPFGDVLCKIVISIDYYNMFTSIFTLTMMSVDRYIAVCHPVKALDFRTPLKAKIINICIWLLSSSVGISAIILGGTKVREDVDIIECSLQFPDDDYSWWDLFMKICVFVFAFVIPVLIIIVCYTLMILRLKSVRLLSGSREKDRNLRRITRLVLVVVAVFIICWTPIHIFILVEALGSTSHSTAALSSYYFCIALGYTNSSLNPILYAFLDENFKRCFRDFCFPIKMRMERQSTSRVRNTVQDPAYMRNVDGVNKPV
How it was run: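 Cell-free tissue prep: guinea pig cerebellar membranes, radioligand displacement, 2 h incubation. Readout: filtration plus scintillation counting. Primary single-point 25 uM duplicate; actives retested in concentration series; DMSO negative control.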

[3] = biological target: human Serotonin, 5-Hydroxytryptamine Receptor 6 (5HT6), HTR6 (gene 3362) (UniProt P50406); assay: NVS_GPCR_h5HT6: NovaScreen (NVS) G Protein-Coupled Receptor Assay for human Serotonin, 5-Hydroxytryptamine Receptor 6 (5HT6) (AID 2283253)
How it was run: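 Filter scintillation counting of radioligand displacement from HEK293-expressed 5HT6, 1 hour post-dose, with loss of signal relative to DMSO. Single 25 uM duplicates first, with concentration series for confirmation.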

[4] = biological target: human Serotonin, 5-Hydroxytryptamine Receptor 7 (5HT7), HTR7 (gene 3363) (UniProt P34969); assay: NVS_GPCR_h5HT7: NovaScreen (NVS) G Protein-Coupled Receptor Assay for human Serotonin, 5-Hydroxytryptamine Receptor 7 (5HT7) (AID 2283255);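 further: hits reduce specific radioligand binding relative to DMSO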
human Serotonin, 5-Hydroxytryptamine Receptor 7 (5HT7), HTR7 (gene 3363), sequence (P34969 whole entry, looked up): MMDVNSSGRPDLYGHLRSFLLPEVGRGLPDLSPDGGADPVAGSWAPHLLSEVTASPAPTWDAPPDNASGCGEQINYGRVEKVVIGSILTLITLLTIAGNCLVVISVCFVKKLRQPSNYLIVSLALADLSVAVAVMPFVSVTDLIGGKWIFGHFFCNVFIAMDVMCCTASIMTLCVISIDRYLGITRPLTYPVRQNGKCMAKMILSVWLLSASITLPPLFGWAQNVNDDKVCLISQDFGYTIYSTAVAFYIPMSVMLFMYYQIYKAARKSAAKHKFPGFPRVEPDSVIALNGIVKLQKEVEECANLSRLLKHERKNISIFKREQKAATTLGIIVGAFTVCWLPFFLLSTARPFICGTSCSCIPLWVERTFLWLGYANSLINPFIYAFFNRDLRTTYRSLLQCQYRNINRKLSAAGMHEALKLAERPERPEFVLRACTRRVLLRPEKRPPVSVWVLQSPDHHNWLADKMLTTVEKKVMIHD
How it was run: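 Filter-bound radioactivity counted after 1 h, with loss of specific radioligand binding fitted against DMSO. Membrane protein came from CHO cells expressing human 5HT7. Chemicals were tested first at 25 uM in duplicate, then in concentration series if active.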

[5] = biological target: human Adenosine A2a Receptor (AdoRA2a), ADORA2A (gene 135) (UniProt P29274); assay: NVS_GPCR_hAdoRA2a: NovaScreen (NVS) G Protein-Coupled Receptor Assay for human Adenosine A2a Receptor (AdoRA2a) (AID 2283256)
How it was run: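 HEK293-derived receptor preparation, radioligand displacement, 1.5 h, filtration + scintillation read. Loss of bound signal scored vs DMSO. Single-point 25 uM in duplicate first, then concentration-response for actives.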

[6] = biological target: human Adrenergic, Beta 1 Receptor (Adrb1), ADRB1 (gene 153) (UniProt P08588); assay: NVS_GPCR_hAdrb1: NovaScreen (NVS) G Protein-Coupled Receptor Assay for human Adrenergic, Beta 1 Receptor (Adrb1) (AID 2283258)
How it was run: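 Membranes/protein extracted from human neuroepithelioma cells, radioligand competition binding read by filtration and scintillation 2 h post-dose. Single 25 uM duplicate screen, then concentration-response follow-up; DMSO as negative control.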

[7] = biological target: human Adrenergic, Alpha 2c Receptor (Adra2C), ADRA2C (gene 152) (UniProt P18825); assay: NVS_GPCR_hAdra2C: NovaScreen (NVS) G Protein-Coupled Receptor Assay for human Adrenergic, Alpha 2c Receptor (Adra2C) (AID 2283259)
human Adrenergic, Alpha 2c Receptor (Adra2C), ADRA2C (gene 152), sequence (P18825 whole entry, looked up): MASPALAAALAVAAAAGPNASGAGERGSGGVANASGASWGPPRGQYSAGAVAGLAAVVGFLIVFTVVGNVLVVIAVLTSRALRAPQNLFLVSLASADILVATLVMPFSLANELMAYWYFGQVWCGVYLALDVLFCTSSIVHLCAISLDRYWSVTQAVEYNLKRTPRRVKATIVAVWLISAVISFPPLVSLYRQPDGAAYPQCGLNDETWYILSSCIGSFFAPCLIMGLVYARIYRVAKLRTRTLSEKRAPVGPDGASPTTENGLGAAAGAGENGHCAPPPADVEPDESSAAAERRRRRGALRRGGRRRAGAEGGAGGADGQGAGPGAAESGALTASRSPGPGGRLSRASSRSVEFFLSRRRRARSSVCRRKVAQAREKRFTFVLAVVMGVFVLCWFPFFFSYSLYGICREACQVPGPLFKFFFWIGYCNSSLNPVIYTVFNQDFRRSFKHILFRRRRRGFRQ
How it was run: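 Screened first in duplicate at 25 uM, with actives then run as concentration series. Membranes from Sf9 cells were exposed for 1 h, and displacement of radioligand was counted after filtration, using DMSO as baseline.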

[8] = biological target: Beta-2 adrenergic receptor (Homo sapiens) (UniProt P07550); assay: NVS_GPCR_hAdrb2: NovaScreen (NVS) G Protein-Coupled Receptor Assay for human Adrenergic, Beta 2 Receptor (Adrb2) (AID 2283261)
Beta-2 adrenergic receptor (Homo sapiens), sequence (P07550 whole entry, looked up): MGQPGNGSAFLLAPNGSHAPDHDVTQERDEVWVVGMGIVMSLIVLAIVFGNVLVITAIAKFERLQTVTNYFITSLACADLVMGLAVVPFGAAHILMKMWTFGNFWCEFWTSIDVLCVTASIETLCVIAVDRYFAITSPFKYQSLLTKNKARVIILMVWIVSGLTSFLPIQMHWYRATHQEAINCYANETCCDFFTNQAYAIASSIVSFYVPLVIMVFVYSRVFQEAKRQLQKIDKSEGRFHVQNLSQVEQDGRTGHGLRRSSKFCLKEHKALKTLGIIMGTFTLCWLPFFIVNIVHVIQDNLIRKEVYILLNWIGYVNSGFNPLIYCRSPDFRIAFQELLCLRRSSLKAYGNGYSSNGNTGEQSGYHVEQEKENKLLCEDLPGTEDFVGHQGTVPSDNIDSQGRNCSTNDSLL
How it was run: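 Compounds screened in duplicate at 25 uM, then actives in concentration series. Human beta-2 receptor from CHO material, cell-free; radioligand displacement after 1 h measured by filtration and scintillation against DMSO baseline.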

[9] = biological target: human Dopamine Receptor D4.4 (DRD4.4), DRD4 (gene 1815) (UniProt P21917); assay: NVS_GPCR_hDRD4.4: NovaScreen (NVS) G Protein-Coupled Receptor Assay for human Dopamine Receptor D4.4 (DRD4.4) (AID 2283264)
How it was run: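 Filter-binding assay with a tritiated or iodinated ligand, cell-free receptor prepared from CHO, 1 hour. Loss of bound radioactivity versus DMSO; single 25 uM duplicate screen, then concentration-response for actives.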

[10] = biological target: human Dopamine Receptor D2 (DRD2), DRD2 (gene 1813) (UniProt P14416); assay: NVS_GPCR_hDRD2s: NovaScreen (NVS) G Protein-Coupled Receptor Assay for human Dopamine Receptor D2 (DRD2) (AID 2283266)
human Dopamine Receptor D2 (DRD2), DRD2 (gene 1813), sequence (P14416 whole entry, looked up): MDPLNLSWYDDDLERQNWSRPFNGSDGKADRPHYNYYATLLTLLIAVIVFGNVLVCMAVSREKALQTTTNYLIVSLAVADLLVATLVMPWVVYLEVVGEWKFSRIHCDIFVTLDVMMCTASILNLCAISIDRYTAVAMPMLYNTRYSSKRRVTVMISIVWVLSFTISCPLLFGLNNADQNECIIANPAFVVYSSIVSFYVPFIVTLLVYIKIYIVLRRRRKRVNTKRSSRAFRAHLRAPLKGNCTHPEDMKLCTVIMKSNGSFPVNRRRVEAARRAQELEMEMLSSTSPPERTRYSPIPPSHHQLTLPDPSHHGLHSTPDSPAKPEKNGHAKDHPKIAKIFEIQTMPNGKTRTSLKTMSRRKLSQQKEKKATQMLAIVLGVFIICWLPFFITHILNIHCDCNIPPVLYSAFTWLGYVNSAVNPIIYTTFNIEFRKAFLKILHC
How it was run: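 Test compound (25 uM, duplicate in the primary screen; concentration series at follow-up) competed with radioligand for human DRD2 in CHO-derived membrane protein. Filter-based scintillation counting was done 1.5 hours after dosing, with loss of signal analysed against DMSO.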

[11] = biological target: human Endothelin Receptor Type B (ETB), EDNRB (gene 1910) (UniProt P24530); assay: NVS_GPCR_hETB: NovaScreen (NVS) G Protein-Coupled Receptor Assay for human Endothelin Receptor Type B (ETB) (AID 2283267)
How it was run: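 Filter-based scintillation readout of radioligand displacement, 4 h, using membranes from human astrocytoma cells. Actives from a 25 uM duplicate screen were retested in concentration-response (top 50 uM) relative to DMSO baseline.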

[12] = biological target: human Histamine 1 Receptor (H1), HRH1 (gene 3269) (UniProt P35367); assay: NVS_GPCR_hH1: NovaScreen (NVS) G Protein-Coupled Receptor Assay for human Histamine 1 Receptor (H1) (AID 2283268)
human Histamine 1 Receptor (H1), HRH1 (gene 3269), sequence (P35367 whole entry, looked up): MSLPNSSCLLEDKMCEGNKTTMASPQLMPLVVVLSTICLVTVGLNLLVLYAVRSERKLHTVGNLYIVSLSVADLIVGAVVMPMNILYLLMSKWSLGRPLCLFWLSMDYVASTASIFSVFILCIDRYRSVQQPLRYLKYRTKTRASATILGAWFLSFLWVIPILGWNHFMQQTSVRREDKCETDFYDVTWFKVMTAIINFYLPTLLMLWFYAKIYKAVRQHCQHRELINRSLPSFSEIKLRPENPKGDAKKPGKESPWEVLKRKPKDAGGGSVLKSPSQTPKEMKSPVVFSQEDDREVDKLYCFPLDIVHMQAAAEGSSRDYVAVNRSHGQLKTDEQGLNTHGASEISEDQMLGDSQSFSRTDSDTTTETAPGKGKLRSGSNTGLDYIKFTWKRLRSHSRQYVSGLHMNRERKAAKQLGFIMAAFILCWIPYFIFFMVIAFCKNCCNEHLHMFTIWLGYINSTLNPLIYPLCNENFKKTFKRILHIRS
How it was run: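 Filter-based scintillation detection of radioligand binding to human H1, 1 h incubation; chemicals screened in duplicate at 25 uM, then concentration-response; signal loss relative to DMSO taken as activity.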

[13] = biological target: Muscarinic acetylcholine receptor M1 (Homo sapiens) (UniProt P11229); assay: NVS_GPCR_hM1: NovaScreen (NVS) G Protein-Coupled Receptor Assay for human Muscarinic, M1 Receptor (AID 2283270)
Muscarinic acetylcholine receptor M1 (Homo sapiens), sequence (P11229 whole entry, looked up): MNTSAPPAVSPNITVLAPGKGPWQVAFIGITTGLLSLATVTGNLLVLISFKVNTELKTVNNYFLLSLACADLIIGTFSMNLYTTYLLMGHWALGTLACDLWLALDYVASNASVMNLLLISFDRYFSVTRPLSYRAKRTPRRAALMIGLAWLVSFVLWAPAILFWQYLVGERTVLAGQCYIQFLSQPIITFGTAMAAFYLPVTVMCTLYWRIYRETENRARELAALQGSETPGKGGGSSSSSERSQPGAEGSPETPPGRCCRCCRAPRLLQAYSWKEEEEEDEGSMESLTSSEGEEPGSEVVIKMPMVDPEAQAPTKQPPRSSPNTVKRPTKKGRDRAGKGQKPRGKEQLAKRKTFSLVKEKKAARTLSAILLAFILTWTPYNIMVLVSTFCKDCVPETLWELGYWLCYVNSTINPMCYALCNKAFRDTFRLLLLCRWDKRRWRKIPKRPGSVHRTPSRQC
How it was run: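 Actives from a duplicate 25 uM single-point screen were retested in concentration series. Binding measured as displacement of a radioligand from CHO-derived receptor preparation, 1 h incubation, filtration and scintillation counting, analysed as signal loss against DMSO.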

[14] = biological target: human Leukotriene B4 Receptor 1 (LTB4-BLT1), LTB4R (gene 1241) (UniProt Q15722); assay: NVS_GPCR_hLTB4_BLT1: NovaScreen (NVS) G Protein-Coupled Receptor Assay for human Leukotriene B4 Receptor 1 (LTB4-BLT1) (AID 2283271)
human Leukotriene B4 Receptor 1 (LTB4-BLT1), LTB4R (gene 1241), sequence (Q15722 whole entry, looked up): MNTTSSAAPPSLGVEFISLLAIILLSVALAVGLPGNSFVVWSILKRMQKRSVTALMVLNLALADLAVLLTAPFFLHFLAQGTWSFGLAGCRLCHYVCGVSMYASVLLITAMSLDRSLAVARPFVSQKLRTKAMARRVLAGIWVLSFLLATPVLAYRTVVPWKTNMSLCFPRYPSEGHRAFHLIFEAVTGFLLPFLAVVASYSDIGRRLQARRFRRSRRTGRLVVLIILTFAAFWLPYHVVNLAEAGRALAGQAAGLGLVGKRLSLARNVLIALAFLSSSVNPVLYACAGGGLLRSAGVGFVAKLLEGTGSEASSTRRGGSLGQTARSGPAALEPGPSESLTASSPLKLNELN
How it was run: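 Cell-free human neutrophil receptor preparation, 1 h exposure, radioligand binding read by filter scintillation counting. Single 25 uM duplicate screen, then concentration series topping at 50 uM; binding loss scored against DMSO baseline.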

[15] = biological target: Muscarinic acetylcholine receptor M3 (Homo sapiens) (UniProt P20309); assay: NVS_GPCR_hM3: NovaScreen (NVS) G Protein-Coupled Receptor Assay for human Muscarinic, M3 Receptor (AID 2283272)
Muscarinic acetylcholine receptor M3 (Homo sapiens), sequence (P20309 whole entry, looked up): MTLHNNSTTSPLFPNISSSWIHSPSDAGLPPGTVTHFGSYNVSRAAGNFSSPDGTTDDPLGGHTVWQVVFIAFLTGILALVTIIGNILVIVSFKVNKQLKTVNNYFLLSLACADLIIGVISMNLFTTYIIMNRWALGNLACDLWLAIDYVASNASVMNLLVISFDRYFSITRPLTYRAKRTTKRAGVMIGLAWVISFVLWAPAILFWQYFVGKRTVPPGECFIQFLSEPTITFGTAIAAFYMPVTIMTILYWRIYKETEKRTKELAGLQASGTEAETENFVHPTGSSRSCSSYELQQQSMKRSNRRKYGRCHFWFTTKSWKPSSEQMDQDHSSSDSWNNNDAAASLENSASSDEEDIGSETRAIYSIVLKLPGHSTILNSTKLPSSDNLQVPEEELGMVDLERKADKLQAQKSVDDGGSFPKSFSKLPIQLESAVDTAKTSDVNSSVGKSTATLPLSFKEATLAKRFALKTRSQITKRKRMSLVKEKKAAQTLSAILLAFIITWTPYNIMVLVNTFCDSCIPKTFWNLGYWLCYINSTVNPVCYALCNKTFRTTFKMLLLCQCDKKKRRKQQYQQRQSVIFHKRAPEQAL
How it was run: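 Radioligand displacement binding on human M3 receptor in CHO-derived membranes, 1 h incubation, filter-based scintillation counting. Primary screen in duplicate at 25 uM; actives followed up in concentration series; loss of signal versus DMSO.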

[16] = biological target: D(1A) dopamine receptor (Homo sapiens) (UniProt P21728); assay: NVS_GPCR_hDRD1: NovaScreen (NVS) G Protein-Coupled Receptor Assay for human Dopamine Receptor D1 (DRD1) (AID 2283269)
D(1A) dopamine receptor (Homo sapiens), sequence (P21728 whole entry, looked up): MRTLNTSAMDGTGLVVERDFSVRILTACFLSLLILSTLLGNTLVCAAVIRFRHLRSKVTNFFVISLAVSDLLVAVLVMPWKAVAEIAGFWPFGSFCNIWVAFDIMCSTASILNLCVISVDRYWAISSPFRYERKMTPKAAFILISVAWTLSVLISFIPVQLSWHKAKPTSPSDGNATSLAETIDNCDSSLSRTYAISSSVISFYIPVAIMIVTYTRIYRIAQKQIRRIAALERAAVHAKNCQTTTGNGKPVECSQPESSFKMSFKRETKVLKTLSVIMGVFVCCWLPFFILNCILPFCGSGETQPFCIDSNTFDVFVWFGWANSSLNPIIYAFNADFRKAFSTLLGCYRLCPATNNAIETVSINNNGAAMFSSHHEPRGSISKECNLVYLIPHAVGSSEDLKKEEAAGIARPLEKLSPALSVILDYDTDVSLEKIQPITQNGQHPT
How it was run: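 Radioligand displacement binding on membranes/protein extracted from HEK293 expressing human D1, cell-free; read 1 h after dosing by filter-based scintillation counting. Primary screen in duplicate at 25 uM, actives followed up in concentration series; signal loss versus DMSO baseline.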

[17] = biological target: human Endothelin Receptor Type A (ETA), EDNRA (gene 1909) (UniProt P25101); assay: NVS_GPCR_hETA: NovaScreen (NVS) G Protein-Coupled Receptor Assay for human Endothelin Receptor Type A (ETA) (AID 2283265)
How it was run: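 Binding of radioligand to membrane protein extracted from SH-SY5Y cells was read by filtration and scintillation after 3 h. Compounds were screened at 25 uM in duplicate, with hits followed up in singleton concentration series to 50 uM.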

[18] = biological target: human Adenosine A1 Receptor (AdoRA1), ADORA1 (gene 134) (UniProt P30542); assay: NVS_GPCR_hAdoRA1: NovaScreen (NVS) G Protein-Coupled Receptor Assay for human Adenosine A1 Receptor (AdoRA1) (AID 2283254)
How it was run: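 Radioligand binding was run on human cortical membranes, cell-free, with filter-based scintillation counting 1 h after dosing. The primary screen was duplicate at 25 uM, followed by concentration series. Signal loss versus DMSO was fitted positive-direction.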

Measured: AC50

Cc1[nH]cnc1C[C@H]1CCc2c(C)c3ccccc3n2C1=O
inactive: [2] | [11] | [13] | [14]
active: [1] 2.93 µM | [3] 0.399 µM | [4] 3.82 µM | [5] 22.2 µM | [6] 1.04 µM | [7] 5.39 µM | [8] 1.39 µM | [9] 18.4 µM | [10] 0.979 µM | [12] 4.88 µM | [15] 15.5 µM

CCN(C(=O)c1cc(C)cc(OC[C@H](C)Nc2ccncc2)c1)C(C)C
active: [14] 5.9 µM | [15] 16.9 µM

O=C(OC[C@H]1O[C@@H](OC(=O)c2cc(O)c(O)c(OC(=O)c3cc(O)c(O)c(O)c3)c2)[C@H](OC(=O)c2cc(O)c(O)c(OC(=O)c3cc(O)c(O)c(O)c3)c2)[C@@H](OC(=O)c2cc(O)c(O)c(OC(=O)c3cc(O)c(O)c(O)c3)c2)[C@@H]1OC(=O)c1cc(O)c(O)c(OC(=O)c2cc(O)c(O)c(O)c2)c1)c1cc(O)c(O)c(OC(=O)c2cc(O)c(O)c(O)c2)c1
inactive: [7] | [16]

CC[C@H](C)C(=O)O[C@H]1C[C@@H](C)C=C2C=C[C@H](C)[C@H](CC[C@@H]3C[C@@H](O)CC(=O)O3)[C@H]21
inactive: [17]

CCCN(C1CCN(C(=O)C2CCNCC2)CC1)[C@@H]1CCc2ccc(OC)cc2C1
inactive: [14]
active: [2] 7.41 µM | [4] 9.11 µM | [10] 18.8 µM | [12] 12.1 µM | [13] 0.00229 µM | [15] 0.00453 µM

CCOc1cccc(-n2cc(C(=O)N3CCN(c4cc(C(=O)O)c5ccccc5c4)CC3)nc2-c2ccc(C)cc2)c1
active: [1] 34 µM | [18] 14.3 µM | [4] 23.8 µM | [7] 12.3 µM | [8] 6.36 µM | [12] 23.8 µM | [16] 17.1 µM

Source: PubChem BioAssay (EPA / NIEHS)
